Results as given in a collection of fitness landscapes (doi:10.1016/j.celrep.2020.107928).
Over roughly 81,000 sequences, “one-hybrid fitness for binding parS DNA” has its median near -0.17; the highest 2% begin near 0.51. The sample as a whole holds a higher share of the highest values than the screen did.

B1: Caulobacter ParB omega fusion; a variant is named by its letters at X, in order, B8GW30 (parent)
chain: MESVVVGEPGMSEGRRGLGRGLSALLGEVDAAPAQAPGEQLGGSREAPIEILQRNPDQPRRTFREEDLEDLSNSIREKGVLQPILVRPSPDTAGEYQIVAGERAWRAAQRAGLKTVPIMVRELDDLAVLEIGIIENVQRADLNVLEEALSYKVLMEKFERTQENIAQTIGKSXSHVANXMRLLXLPDEVQSYLVSGELTAXHARAIAAAADPVALAKQIIEGGLSVRETEALARKAPNLSAGKSKGGRPPRVKDTDTQALESDLSSVLGLDVSIDHRGSTGTLTITYATLEQLDDLCNRLTRGI

Variants of: B1
Experiment: one-hybrid fitness for binding parS DNA (scaled: cognate 1, non-cognate 0); higher = stronger binding
Conditions: with parS DNA site
In short: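 Fitness here means the log change in variant-to-wild-type read ratio between plasmids sequenced before and after selection. That scale was set so cognate equals 1 and non-cognate equals 0. The selection was a bacterial one-hybrid screen of Caulobacter ParB libraries, four specificity codons randomised, in E. coli USO carrying a HIS3 reporter with the site 19 bp from the promoter, grown 48 hours at 37°C on M9-minus-histidine with 0.1 mM IPTG and 5 mM 3-AT.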

Variant | one-hybrid fitness for binding parS DNA
FRQS | ≤ 0.2
WVAL | ≤ 0.2
HINS | ≤ 0.2
FSFV | ≤ 0.2
GGMR | ≤ 0.2
RHIS | 0.813
RHHS | 0.914
RHYS | 0.976
RHRD | ≤ 0.2
RHRN | 0.374
RHPS | 0.475
RHID | ≤ 0.2
RHIP | ≤ 0.2
RHHD | ≤ 0.2
RHYH | 0.223
RHHN | 0.391
RHRS | 0.823
TIDD | ≤ 0.2
PRIM | ≤ 0.2
TPSD | ≤ 0.2
ANRF | ≤ 0.2
TMCR | ≤ 0.2
DPAI | ≤ 0.2
RHLS | 0.978

Variant | one-hybrid fitness for binding parS DNA
RHWP | ≤ 0.2
RHLH | 0.229
RHWN | 0.305
RHLD | ≤ 0.2
RHWS | 0.925
TAQE | ≤ 0.2
RTCV | ≤ 0.2
LSSK | ≤ 0.2
YMSG | ≤ 0.2
SLTS | ≤ 0.2
RDQG | ≤ 0.2
RSQP | ≤ 0.2
RPQG | ≤ 0.2
RMQR | 0.223
RSQH | 0.296
RCQG | 1.02
RLQG | 1.01
RMQG | 1.01
RLQD | ≤ 0.2
RLQN | 0.471
RSQG | 0.995
RMQQ | ≤ 0.2
FGAV | ≤ 0.2
AVLG | ≤ 0.2

Variant | one-hybrid fitness for binding parS DNA
GATL | ≤ 0.2
VSCH | ≤ 0.2
FRAR | ≤ 0.2
KNVC | ≤ 0.2
PTQM | ≤ 0.2
HSEM | ≤ 0.2
RTQG | 1
NFQG | ≤ 0.2
RTQR | ≤ 0.2
RFQG | 0.965
RIQR | ≤ 0.2
DFQG | ≤ 0.2
RIQF | 0.272
RTQF | 0.213
RIQG | 0.999
NSFG | ≤ 0.2
LQRT | ≤ 0.2
MPTI | ≤ 0.2
ANTA | ≤ 0.2
ARCH | ≤ 0.2
HTWT | ≤ 0.2
RDAT | ≤ 0.2
RSAR | ≤ 0.2
RSAT | 0.869

Variant | one-hybrid fitness for binding parS DNA
RCAT | 0.921
RPAT | ≤ 0.2
REAT | ≤ 0.2
LAGT | ≤ 0.2
HRLD | ≤ 0.2
HMAN | ≤ 0.2
WKAR | ≤ 0.2
SDCR | ≤ 0.2
RVTD | ≤ 0.2
RVTC | 0.982
RVTH | 0.22
RVTY | 0.459
RVTP | ≤ 0.2
RVTT | 0.949
RVTK | ≤ 0.2
RVTF | 0.202
RVTG | 0.992
RVTN | 0.432
RVTM | 0.299
RVTS | 0.972
QREG | ≤ 0.2
GTSR | ≤ 0.2
ARHM | ≤ 0.2
EPPR | ≤ 0.2

Variant | one-hybrid fitness for binding parS DNA
HSQW | ≤ 0.2
LRNA | ≤ 0.2
RARE | ≤ 0.2
HIDW | ≤ 0.2
TFRF | ≤ 0.2
GVCA | ≤ 0.2
RSYH | ≤ 0.2
RSIP | ≤ 0.2
RSPN | ≤ 0.2
RSYS | 1.01
RSPP | ≤ 0.2
RPIS | ≤ 0.2
RCIP | 0.228
RCIS | 1.01
RSID | ≤ 0.2
RSYP | ≤ 0.2
RSPS | 0.541
RSIS | 0.887
TPAQ | ≤ 0.2
CKSG | ≤ 0.2
LRFF | ≤ 0.2
RCPH | ≤ 0.2
RCPS | 0.88
RPPS | ≤ 0.2

Variant | one-hybrid fitness for binding parS DNA
WVLG | ≤ 0.2
AQAH | ≤ 0.2
QPQI | ≤ 0.2
RNYC | 0.719
RNPC | 0.358
RNYD | ≤ 0.2
RNIC | 0.523
RNRC | 0.893
RNIP | ≤ 0.2
RNRH | ≤ 0.2
RNLR | ≤ 0.2
RNRD | ≤ 0.2
RNLK | ≤ 0.2
RNYN | 0.235
RNLC | 0.736
VAHC | ≤ 0.2
TAIS | ≤ 0.2
PGSI | ≤ 0.2
MKSG | ≤ 0.2
AHRN | ≤ 0.2
SQMR | ≤ 0.2
IRKE | ≤ 0.2
RNGK | ≤ 0.2
RNCR | ≤ 0.2

Variant | one-hybrid fitness for binding parS DNA
RNCC | 0.704
RNHY | 0.361
RNGC | 0.769
RNSR | ≤ 0.2
RNHQ | ≤ 0.2
RNCY | 0.235
RNSC | 0.848
RNGF | ≤ 0.2
RNHC | 0.798
RNSF | ≤ 0.2
QDYV | ≤ 0.2
VSHT | ≤ 0.2
KTMS | ≤ 0.2
EVAF | ≤ 0.2
RNQD | ≤ 0.2
RNWR | ≤ 0.2
RNWC | 0.569
RNQN | 0.284
DNWC | ≤ 0.2
RNQC | 0.82
TLDS | ≤ 0.2
ARHI | ≤ 0.2
RLVP | ≤ 0.2
RLKT | 0.799

Variant | one-hybrid fitness for binding parS DNA
RLVD | ≤ 0.2
RLKK | ≤ 0.2
RLVT | 0.844
RLKR | ≤ 0.2
PSIF | ≤ 0.2
TTMY | ≤ 0.2
IRGH | ≤ 0.2
RNDF | ≤ 0.2
RNET | 0.498
RNNE | ≤ 0.2
RNDT | 0.562
RNNT | 0.785
RNNY | 0.434
PRSW | ≤ 0.2
AEDR | ≤ 0.2
SKLC | ≤ 0.2
DKAA | ≤ 0.2
RKAA | 0.62
NKAA | ≤ 0.2
RKFA | 0.549
HLVN | ≤ 0.2
EADC | ≤ 0.2
NFLC | ≤ 0.2
DFRC | ≤ 0.2

Variant | one-hybrid fitness for binding parS DNA
DFLC | ≤ 0.2
RFWR | ≤ 0.2
RFWF | ≤ 0.2
RFWC | 0.697
RFQC | 0.925
RFLC | 0.85
RFQY | 0.462
RFRC | 0.969
DFQC | ≤ 0.2
RFRP | ≤ 0.2
SDQF | ≤ 0.2
ENRG | ≤ 0.2
CYNT | ≤ 0.2
LSAC | ≤ 0.2
TCKK | ≤ 0.2
CTYA | ≤ 0.2
TRDK | ≤ 0.2
RFSC | 0.935
RFHC | 0.925
NFCC | ≤ 0.2
RFCC | 0.87
RFSD | ≤ 0.2
NFHC | ≤ 0.2
DFYC | ≤ 0.2

Variant | one-hybrid fitness for binding parS DNA
RFCD | ≤ 0.2
DFHC | ≤ 0.2
RFYC | 0.867
DFSC | ≤ 0.2
RFYN | 0.357
WVLH | ≤ 0.2
GNCC | ≤ 0.2
TRHF | ≤ 0.2
VVNG | ≤ 0.2
TLTV | ≤ 0.2
PSGP | ≤ 0.2
WTLF | ≤ 0.2
RFKS | 0.9
RFVH | ≤ 0.2
RFKN | 0.441
RFVS | 0.892
RFVD | ≤ 0.2
RFKH | 0.252
VTDM | ≤ 0.2
VYTF | ≤ 0.2
PGDI | ≤ 0.2
KILR | ≤ 0.2
RKAP | ≤ 0.2
RKAS | 0.832

Variant | one-hybrid fitness for binding parS DNA
RKFN | 0.295
RKFS | 0.927
RKFP | ≤ 0.2
RKAD | ≤ 0.2
QHMA | ≤ 0.2
SVPY | ≤ 0.2
WRWT | ≤ 0.2
FLPQ | ≤ 0.2
WSPS | ≤ 0.2
QVPW | ≤ 0.2
RLFD | ≤ 0.2
RLAH | ≤ 0.2
RLFN | 0.395
RLFS | 1.03
RLAS | 1
RLAP | ≤ 0.2
HRSG | 0.277
QDER | ≤ 0.2
QMYS | ≤ 0.2
YWTY | ≤ 0.2
IAWK | ≤ 0.2
PACN | ≤ 0.2
RQVT | 0.678
RQKQ | ≤ 0.2

Variant | one-hybrid fitness for binding parS DNA
RQVH | ≤ 0.2
RQVP | ≤ 0.2
RQKF | 0.328
RQKT | 0.819
FSNE | ≤ 0.2
TTGM | ≤ 0.2
ILAP | ≤ 0.2
ELIG | ≤ 0.2
HFGL | ≤ 0.2
DNSG | ≤ 0.2
DNPA | ≤ 0.2
RSIT | 0.628
RHIH | ≤ 0.2
RGIT | 0.278
RHPT | 0.336
RPIT | ≤ 0.2
RCIT | 0.78
RHIT | 0.581
RSPT | 0.372
REIT | ≤ 0.2
YPCV | ≤ 0.2
ALRC | ≤ 0.2
TRWA | ≤ 0.2
AHIG | ≤ 0.2

Variant | one-hybrid fitness for binding parS DNA
RVWC | 0.963
RVGC | 0.934
RVQK | ≤ 0.2
RVWY | 0.49
RVGM | 0.306
RVSH | ≤ 0.2
RVSC | 0.977
RVSD | ≤ 0.2
RVGF | 0.254
RVQC | 0.983
RVWM | 0.344
RVQM | 0.278
PWHI | ≤ 0.2
EAGG | ≤ 0.2
TACV | ≤ 0.2
YPGR | ≤ 0.2
TVMC | ≤ 0.2
GENW | ≤ 0.2
